# From PubChem BioAssay
# Most compounds without a hit are left out; they make up all but 7.5% or so of the library.
# FLuc counter = qHTS profiling assay for firefly luciferase inhibitor/activator using purifed enzyme and Km concentrations of substrates (counterscreen for miR-21 project); Luciferin 4-monooxygenase (Photinus pyralis), P08659; purified FLuc, Km substrates, luminescence inhibition; Potency, µM (doses to about 57.5 µM), without a hit: at the top dose activity change, negative = inhibition, hits mostly inhibitors; hit rate 6.9% among 360,000; AID 588342, 2011;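 further: plate controls were vehicle for no effect and reference inhibitor for full effect; nearly all actives have a fitted effect of over 55% in size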
# Target sequence (P08659 whole entry, looked up): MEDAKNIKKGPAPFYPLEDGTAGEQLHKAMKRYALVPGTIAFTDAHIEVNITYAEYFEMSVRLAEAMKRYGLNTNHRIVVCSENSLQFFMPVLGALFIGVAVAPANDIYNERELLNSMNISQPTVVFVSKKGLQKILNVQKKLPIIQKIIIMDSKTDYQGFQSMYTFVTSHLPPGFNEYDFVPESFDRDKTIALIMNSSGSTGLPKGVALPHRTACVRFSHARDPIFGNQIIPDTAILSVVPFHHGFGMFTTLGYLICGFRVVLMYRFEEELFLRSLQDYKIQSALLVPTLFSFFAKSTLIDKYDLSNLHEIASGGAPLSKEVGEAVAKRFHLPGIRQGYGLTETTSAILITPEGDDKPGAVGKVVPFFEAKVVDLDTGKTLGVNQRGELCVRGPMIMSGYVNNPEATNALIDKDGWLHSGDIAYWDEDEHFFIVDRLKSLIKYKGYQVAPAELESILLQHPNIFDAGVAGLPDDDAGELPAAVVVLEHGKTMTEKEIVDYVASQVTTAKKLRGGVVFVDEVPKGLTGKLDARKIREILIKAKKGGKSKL
#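 Purified P. pyralis luciferase (10nM final) with 10uM D-luciferin and 10uM ATP (Km levels) in 50mM Tris acetate pH 7.5, 10mM Mg acetate, 0.01% Tween-20, 0.05% BSA; qHTS 6-point titration, ~60 µM downward; luminescence read.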
# SMN2 splice enh = qHTS Assay for Enhancers of SMN2 Splice Variant Expression. HEK293 SMN2-luciferase splicing reporter, luminescence, 30-36 h. Potency, µM (top dose mostly 46.1 µM), without a hit: at the highest dose activity change, positive = activation, actives largely listed as activators. hit rate 2.8% among 210,000; further: % of control where 0% means no effect; nearly all actives have a fitted effect of over 55% in size
#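 HEK293 cells carry an SMN2 […]–luciferase reporter in which exon 7 inclusion puts luciferase in frame. Cells were plated 10-12 h before compound addition, then incubated 30-36 h at 37C. ONE-Glo luminescence was read; sodium butyrate at 4.5 mM final served as control.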
# ELG1 genotox = qHTS screen for small molecules that induce genotoxicity in human embryonic kidney (HEK293T) cells expressing luciferase-tagged ELG1. HEK293T ELG1-luciferase reporter, luminescence, 16 h. Potency, µM (titrated, usually from 46 µM), for the others: at the highest dose activity change, positive = activation, usual class: activators. hit rate 1.3% among 330,000; further: % of control where 0% means no effect; nearly all actives have a fitted effect of over 60% in size
#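 HEK293T cells expressing luciferase-tagged ELG1 were exposed to compound or DMSO vehicle for 16 hr at 37 °C and 5% CO2. Luciferase activity was then measured with ONE-Glo after 30 min at room temperature.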
# NPC1 promoter act = qHTS Assay for NPC1 Promoter Activators; Huh7 NPC1 promoter luciferase reporter, 24 h; Potency, µM (doses to about 9.22 µM), for inactives: top-dose activation, actives largely listed as activators; hit rate 2.4% among 320,000; AID 485313, 2010; further: % of control where 0% means no effect; nearly all actives have a fitted effect of over 60% in size
#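 Luminescence read-out of NPC1 promoter-driven luciferase in stably transfected Huh7 cells; compounds delivered in DMSO and left 24 h at 37C, 5% CO2, qHTS titration format.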
# Rab9 promoter act = qHTS Assay for Rab9 Promoter Activators; hit rate 2.8% among 320,000; Potency, µM (top dose mostly 9.22 µM), for the others: at the top dose activation, negative = inhibition, hits mostly activators; Huh7 Rab9 promoter-luciferase reporter, luminescence, 24 h; further: % of control where 0% means no effect; nearly all actives have a fitted effect of over 60% in size
#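 Promoter activation is measured as luciferase luminescence in Huh7 cells stably transfected with a Rab9 promoter–luciferase construct, following 24 h compound exposure at 37 °C and 10 min reagent incubation at ambient temperature.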
# An asterisk follows results filed as active; u = inconclusive; x = no result shown; [ ] = dose if it differs, or a comment. The call rests on the fitted dose curve; in most records, active means well fitted curve in the direction sought with a large enough effect; inconclusive means small, poorly fitted or top-dose-only effect, or another doubt; inactive means no such curve, though single readings can be large; an effect the other way counts as inactive or inconclusive. Potency means the concentration at half of the fitted maximal effect.
SMILES,FLuc counter,SMN2 splice enh,ELG1 genotox,NPC1 promoter act,Rab9 promoter act
CCC(CC)C(=O)NCCc1cc2cc(C)c(C)cc2[nH]c1=O,0%,15%,-9%,-5%,-4%
C=CCNC(=O)c1ccc(Sc2ccc(C)cc2)c([N+](=O)[O-])c1,0%,-3%,-1%,-2%,-5%
CN1CCN(C(=O)C2=C[C@@H](C3CC3)C[C@@H](OCc3ccc(CO)cc3)O2)CC1,2%,x,4%,-5%,-5%
Cc1cccn2cc(-c3ccc(S(=O)(=O)N4CCCCC4)cc3)nc12,0%,x,-4%,0%,0%
CN1CCN(C2=C(Cl)C(=O)N(c3ccc(Cl)cc3)C2=O)CC1,-2%,-10%,-8%,0%,7%
CCN(CC)c1ccc(-n2c(O)c(C=C3N=c4ccccc4=N3)sc2=S)cc1,-1%,18%,3%,0%,0%
O=C(/C=C/c1ccc(Cl)cc1)NC1CC2CCC1C2 (configuration not stated),24µM*,3%,u,7%,11%
CCn1c(=O)n(CC)c2cc(S(=O)(=O)N3CCCCC3)c(C)cc21,0%,u,u,-2%,5%
CC1(C)Cc2c(sc(NC(=O)c3ccco3)c2C(=O)O)CO1,6.7µM*,u,u,u,u
COc1cccc(CSc2nc3ccncc3[nH]2)c1,13µM*,x,-18%,1.6µM*,2.8µM*
COc1ccccc1OCc1cc(-c2ccccc2)no1,9.5µM*,13µM*,u,3.5µM*,2.5µM*
COc1ccc(-c2noc(-c3cccnc3)n2)cc1OC,15µM*,u,u,u,3.5µM*
c1ccc(CSc2nnc(-c3cccs3)o2)cc1,12µM*,u,u,2.8µM*,u
O=c1oc2ccccc2c(O)c1C=Nc1cccnc1,9.5µM*,-2%,-8%,-7%,-12%
O=C(Nc1cccc(-c2nc3ccccc3s2)c1)C1=COCCO1,17µM*,21%,10%,-5%,-2%
O=C(NCCc1ccccc1)C1CCN(C2CCN(Cc3ccc(CO)o3)CC2)CC1,0%,x,1%,-7%,14%
CCCCC(=O)OCC(=O)c1[nH]c(C)c(C(=O)OCC)c1C,1.9µM*,27%,12%,0%,-1%
O=[N+]([O-])c1ccc(NCCNS(=O)(=O)c2ccccc2)cc1,-1%,x,-6%,-3%,-2%
COc1ccc(/C=C2\CCC(C3CCCC3)C2=O)c(OC)c1 (configuration not stated),21µM*,x,8%,25%,13%
CCn1cc(CNC(=O)c2cc(-c3ccc(C)c(C)c3)nc3ccccc23)c(C)n1,2.4µM*,12%,x,x,x
CN1CCN(C(=S)NC(=O)/C=C/c2ccccc2)CC1,u,x,0%,0%,-3%
Cc1ccc(NC(=S)N2CCOCC2)cc1,u,14%,0%,-1%,2%
CN(CC(=O)Nc1ccccc1Br)C(=O)c1cc2c(s1)CCCCC2,11µM*,x,u,26%,29%
Cc1ccc(-c2cc(C(=O)NNC(=O)c3csc(N4CCOCC4)n3)c3ccccc3n2)cc1,13µM*,x,-7%,2%,13%
Cc1ccc(-n2cccc2/C=C2/C(=N)N3C(=NC2=O)SN=C3S(C)(=O)=O)cc1Cl,-4%,12%,5%,-4%,3%
SMILES,FLuc counter,SMN2 splice enh,ELG1 genotox,NPC1 promoter act,Rab9 promoter act
O=C(Nc1ccccc1)Nc1ccc(Oc2cccnc2)nc1,13µM*,x,6%,27%,25%
CCN(CC)c1ccc(/C=N/N2CC(=O)NC2=S)cc1,-14%,x,3%,1%,11%
CC(=O)N/N=C\c1ccccc1OC/C=C/c1ccccc1,-17%,x,16µM*,u,27%
O=[N+]([O-])c1ccc(S(=O)(=O)N/N=C/c2cccs2)cc1,0%,11%,-2%,-7%,9%
O=S(=O)(c1ccc(F)cc1)N1CCN(c2nc(-c3ccc(F)cc3)cs2)CC1,-3%,-34%,-6%,0%,-3%
Cc1ccc2nc(-c3ccncc3)c(Nc3ccccc3C)n2c1,-2%,11µM*,x,x,x
CCN(CC)C(=O)C1CCCN(c2ccccc2[N+](=O)[O-])C1 (configuration not stated),1%,x,-1%,1%,-2%
COc1ccc(C)cc1S(=O)(=O)N(CC(=O)O)c1ccc(C)cc1,2%,1%,2%,-3%,2%
CCOC(=O)c1csc(-c2sccc2Br)n1,1.9µM*,x,5.2µM*,2.5µM*,3.2µM*
Cc1cc(C(=O)N2CCN(c3ccc([N+](=O)[O-])cc3)CC2)co1,0%,x,-2%,-4%,-3%
CC(C)(O)C#Cc1ccc(C(=O)Nc2ccc3c(c2)OCO3)s1,8.5µM*,x,u,2.8µM*,u
O=C(Nc1cccc(NC(=O)c2ccco2)c1)c1ccc([N+](=O)[O-])cc1,3%,x,-2%,-3%,-7%
Cc1cccc(-c2nc(C#N)c(NC3CCCCC3)o2)c1,7.6µM*,10µM*,u,2.5µM*,1.8µM*
CC(C)Cn1c(/C=C/c2ccccc2)nc2ccccc21,4.8µM*,x,4%,u,2.8µM*
COCCN(C(=O)Nc1ccc(F)cc1F)c1nc2ccccc2s1,-10%,x,13%,26%,14%
COc1ccc2c(c1)CCc1c(C(=O)NCc3ccco3)noc1-2,7.6µM*,7.1µM*,u,3.5µM*,1.6µM*
C/C(=N/NS(=O)(=O)c1ccc(C)cc1)c1c(O)c2ccccc2oc1=O,-1%,x,-7%,-4%,0%
O=C(N/N=C/c1ccccc1Cl)c1ccncc1,u,x,1%,0%,10%
COc1ccc(CCC(=O)OCC(=O)NCc2ccc3c(c2)OCO3)cc1,0%,x,1%,-2%,-1%
Fc1ccc2nc(Nc3nc4cc5c(cc4s3)OCO5)sc2c1,6µM*,11µM*,13µM*,2.5µM*,2µM*
COc1ccccc1OCC(=O)NNC(=S)NC(=O)c1ccco1,-6%,-10%,2%,16%,3%
O=C(CSc1ncccc1-c1nc2ccccc2[nH]1)NCc1ccco1,24µM*,-13%,u,20%,26%
CC(=O)Nc1ccc(S(=O)(=O)NC(C)c2nc(-c3ccccc3)no2)cc1 (configuration not stated),0%,x,0%,4%,-4%
O=S(=O)(NCCC1=CCCCC1)c1ccc(OC(F)(F)F)cc1,0%,x,0%,1%,1%
CN=C(NC#N)SCC(=O)c1ccc(Cl)cc1Cl,-1%,-15%,-10%,-1%,-1%
C=CCNc1cnn(-c2ccc(C)cc2)c(=O)c1Sc1ccc(C)cc1,5%,10%,-5%,-2%,-2%
Cn1c(=O)n(C)c2cc([N+](=O)[O-])c(N3CCN(C(=O)c4ccccc4)CC3)cc21,0%,-43%,-9%,-10%,0%
